Data from PubChem BioAssay AID1159580 (chemical genetic matrix, 2015).
Several values for one entry are separate records, joined by “and”; a condition that tells them apart may be missing. Equal values may be shown once. The whole screen tested about 5,500 compounds, of which about 2,000 (36%) were called active. Another 18% or so got no clear call; they are omitted. Rule as the data show it: active = normalized growth mostly below about 0.91 (no sharp cut-off); inconclusive = no clear call, values can overlap the other calls; inactive = mostly above about 0.92. The list shows a part of the results.

Test: chemical genetic growth profiling, strain panel (AID 1159580);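 also: tested at 20 µM; growth read once vehicle control cultures reached saturation at 30 °C; 1 = growth at the plate median or of vehicle wells; lower values mean less growth of the strain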
Conditions: S. cerevisiae deletion strains, growth OD

Measured: normalized growth

COC[C@]12CN(C=O)C3[C@@H]4[C@H](OC)C1[C@]3(C1CC3(O)C(OC)C(O)C4(OC(C)=O)C1C3OC(=O)c1ccccc1)[C@@H](OC)C[C@H]2O (stereo not given in full)
inactive: locus YAL021C, strain ccr4, active compounds read low 1.02 | locus YAL026C, strain drs2, active compounds read low 1.01 | locus YAL030W, strain snc1, active compounds read low 1.01 | locus YBL061C, strain skt5, active compounds read low 1.01 | locus YBR009C, strain hhf1, active compounds read low 1.01 | locus YBR021W, strain FUR4, active compounds read low 0.995 | locus YBR023C, strain chs3, active compounds read low 1.01 | locus YBR171W, strain sec66, active compounds read low 1.03 | locus YBR229C, strain ROT2, active compounds read low 1.01 | locus YBR231C, strain swc5, active compounds read low 1.01 | locus YBR279W, strain paf1, active compounds read low 1.01 | locus YCL011C, strain gbp2, active compounds read low 1.01 | locus YCL016C, strain dcc1, active compounds read low 1.01 | locus YCL029C, strain bik1, active compounds read low 0.997 | locus YCL061C, strain MRC1, active compounds read low 1.02 | locus YCL069W, strain vba3, active compounds read low 1.01 | locus YCR088W, strain abp1, active compounds read low 1.01 | locus YDL005C, strain med2, active compounds read low 1.02 | locus YDL035C, strain GPR1, active compounds read low 1.01 | locus YDL040C, strain nat1, active compounds read low 1.01 | locus YDL074C, strain BRE1, active compounds read low 1.03 | locus YDL101C, strain DUN1, active compounds read low 1.02 | locus YDL185W, strain tfp1, active compounds read low 1.01 | locus YDL192W, strain arf1, active compounds read low 1 | locus YDR001C, strain nth1, active compounds read low 1.01 | locus YDR069C, strain doa4, active compounds read low 1.02 | locus YDR101C, strain arx1, active compounds read low 0.99 | locus YDR137W, strain rgp1, active compounds read low 1.01 | locus YDR159W, strain sac3, active compounds read low 1.01 | locus YDR162C, strain NBP2, active compounds read low 1.02 | locus YDR195W, strain ref2 1.01 | locus YDR297W, strain sur2, active compounds read low 1 | locus YDR318W, strain mcm21, active compounds read low 1.01 | locus YDR334W, strain swr1, active compounds read low 1.01 | locus YDR335W, strain msn5, active compounds read low 0.998 | locus YDR388W, active compounds read low 0.998 | locus YDR392W, strain spt3, active compounds read low 1.01 | locus YDR502C, strain sam2, active compounds read low 1.02 | locus YEL003W, strain gim4, active compounds read low 1.01 | locus YEL037C, strain rad23, active compounds read low 1 | locus YEL061C, strain CIN8 (second series), active compounds read low 1 | locus YEL061C, strain CIN8, active compounds read low 1.01 | locus YER015W, strain faa2, active compounds read low 1.01 | locus YER016W, strain bim1, active compounds read low 1.03 | locus YER110C, active compounds read low 1.01 | locus YER111C, strain swi4, active compounds read low 1.01 | locus YER155C, strain BEM2 (second series), active compounds read low 1.03 | locus YER155C, strain BEM2, active compounds read low 0.995 | locus YER167W, strain BCK2, active compounds read low 1.01 | locus YFR010W, strain ubp6, active compounds read low 1.02 | locus YGL078C, strain dbp3, active compounds read low 1.02 | locus YGL086W, strain mad1, active compounds read low 1.01 | locus YGL167C, strain pmr1, active compounds read low 1.02 | locus YGL173C, strain kem1, active compounds read low 1.01 | locus YGL227W, strain vid30, active compounds read low 1.01 | locus YGL240W, strain doc1, active compounds read low 1.01 | locus YGL248W, strain PDE1, active compounds read low 1.02 | locus YGL253W, strain hxk2, active compounds read low 1.02 | locus YGR135W, strain pre9, active compounds read low 1.02 | locus YGR252W, strain gcn5, active compounds read low 1.02 | locus YHR013C, strain ard1, active compounds read low 1.01 | locus YHR027C, strain rpn1, active compounds read low 1.01 | locus YHR030C, strain SLT2, active compounds read low 1 and 1.05 | locus YHR079C, strain IRE1 (second series), active compounds read low 1.01 | locus YHR079C, strain IRE1, active compounds read low 1.04 | locus YHR094C, strain hxt1, active compounds read low 1.01 | locus YHR129C, strain ARP1, active compounds read low 1 | locus YHR142W, strain chs7, active compounds read low 0.999 | locus YHR200W, strain rpn10, active compounds read low 1.01 | locus YIL066C, strain RNR3, active compounds read low 1.01 | locus YIL073C, strain SPO22, active compounds read low 1.04 | locus YIL125W, strain kgd1, active compounds read low 0.999 | locus YIR030C, strain dcg1, active compounds read low 1 | locus YJL092W, strain hpr5, active compounds read low 1.01 | locus YJL095W, strain BCK1 (second series), active compounds read low 1.02 | locus YJL095W, strain BCK1, active compounds read low 1.04 and 1.02 | locus YJL115W, strain asf1, active compounds read low 0.997 | locus YJL129C, strain trk1, active compounds read low 1.02 | locus YJL134W, strain LCB3, active compounds read low 1.01 | locus YJL154C, strain vps35, active compounds read low 1.01 | locus YJL164C, strain tpk1, active compounds read low 1.01 | locus YJL166W, strain qcr8, active compounds read low 1.01 | locus YJL168C, strain set2, active compounds read low 0.997 | locus YJL187C, strain SWE1 (second series), active compounds read low 1.03 | locus YJL187C, strain SWE1, active compounds read low 1.01
